Structures are written as SMILES. Results filed as inconclusive are left out. The source made the active and inactive calls. How the source made its calls: active means hit-call score of the fitted dose curve at least 0.9, where 1 is the maximum; inconclusive means response in the unintended direction; inactive means score below 0.9.

Chain of human Retinoid X Receptor beta (RXRb), RXRB (gene 6257) (P28702 whole entry, looked up): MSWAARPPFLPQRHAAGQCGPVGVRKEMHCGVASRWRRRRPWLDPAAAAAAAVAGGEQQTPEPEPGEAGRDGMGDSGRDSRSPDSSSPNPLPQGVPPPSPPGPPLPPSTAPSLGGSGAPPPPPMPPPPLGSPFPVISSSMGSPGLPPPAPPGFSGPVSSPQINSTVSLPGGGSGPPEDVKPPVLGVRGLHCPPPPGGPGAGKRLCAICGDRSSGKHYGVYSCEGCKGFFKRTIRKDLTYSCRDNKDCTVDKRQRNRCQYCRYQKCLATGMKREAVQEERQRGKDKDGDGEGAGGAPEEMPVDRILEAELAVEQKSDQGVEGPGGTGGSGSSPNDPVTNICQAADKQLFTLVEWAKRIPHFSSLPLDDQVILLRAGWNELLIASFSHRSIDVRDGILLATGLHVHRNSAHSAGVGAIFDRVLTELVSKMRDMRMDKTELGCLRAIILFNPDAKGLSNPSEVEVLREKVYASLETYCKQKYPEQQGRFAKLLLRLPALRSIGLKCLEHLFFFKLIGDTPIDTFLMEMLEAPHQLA

The target of the test is human Retinoid X Receptor beta (RXRb), RXRB (gene 6257) (UniProt P28702). Put plainly: ATG_RXRb_TRANS: Attagene TRANS-FACTORIAL HepG2 Assay for human Retinoid X Receptor beta (RXRb) (AID 2283013). How it is done:
ATG_TRANS is a cell-based, multiplexed-readout assay that uses HepG2, a human liver cell line, with measurements taken at 24 hours after chemical dosing in a 24-well plate.ATG_RXRb_TRANS is one of 30 assay component(s) measured or calculated from the ATG_TRANS assay. It is designed to make measurements of mRNA induction, a form of inducible reporter, as detected with fluorescence intensity signals by Reverse transcription polymerase chain reaction (RT-PCR) and Capillary electrophoresis technology.Data from the assay component ATG_RXRb_TRANS was analyzed into 1 assay endpoint. This assay endpoint, ATG_RXRb_TRANS, was analyzed in the positive analysis fitting direction relative to DMSO as the negative control and baseline of activity. Using a type of inducible reporter, measures of mRNA for gain-of-signal activity can be used to understand the reporter gene at the transcription factor-level as they relate to the gene RXRB. Furthermore, this assay endpoint can be referred to as a primary readout, because this assay has produced multiple assay endpoints where this one serves a reporter gene function. To generalize the intended target to other relatable targets, this assay endpoint is annotated to the nuclear receptor intended target family, where the subfamily is non-steroidal.
Human liver HepG2 cells are transiently transfected with multiple reporter transcription units (MRTUs) in 6-well plates using FuGene 6 reagent (Roche; 3 ml FuGene/1 mg DNA). The MRTU constructs are regulated by a cis-regulating element (promoter). […] A major difference between the CIS and TRANS system is that in CIS activities of endogenous TFs are measured, whereas the TRANS assay evaluates changes in activities of exogenous, chimeric NR-Gal4 proteins. […] At the end of 24 hour incubation, total RNA was isolated using TriZol reagent (Invitrogen). The isolated RNA is then reverse-transcribed using oligo(dT) primer and Mo-MLV reverse transcriptase (Invitrogen) with DNAse I (Ambion) treatment for 30 min. The one-tenth of the produced cDNA was amplified by PCR using Taq DNA polymerase (Invitrogen) and two reporter sequence-specific primers. The PCR products were fluorescently labeled by primer extension with 6-arboxyfluorescein (6-FAM) 5'-labeled reporter sequence-specific primer (2 min at 95 C, 20 s at 68 C and 10 min at 72 C) and these products were digested with 5U of HpaI (New England Biolabs) for 2h at 37 C. The fragments were purified using Qiaquick PCR columns (Qiagen), analyzed on an ABI 3130xL genetic analyzer (Applied Biosystems) with peak positions identified by using a set of X-rhodamine (ROX)-labeled MapMarker1000 molecular weight standards (BioVentures). The raw capillary electrophoresis data was processed using Attagraph software (Attagene).
Turning to `Cc1cccc(C(=O)O)c1`, the result was inactive.

Take `COc1ccc([C@@H]2CC(=O)c3c(O)cc(O[C@@H]4O[C@H](CO[C@@H]5O[C@@H](C)[C@H](O)[C@@H](O)[C@H]5O)[C@@H](O)[C@H](O)[C@H]4O)cc3O2)cc1OC`: the result was inactive.

For the compound `CCc1c(C(=O)O)c(=O)cnn1-c1ccc(Cl)cc1`, the outcome was inactive.

As to `CCC(C)(C)C1CCCCC1OC(C)=O` (stereo not given), the AC50 (as a rule, the midpoint of the concentration-response curve, whichever way the signal moves) was 74.1 µM (active).

`OC1CCCCCCCCCCC1`: the AC50 is 44.6 µM (active).

Regarding `C=CCOc1c(Br)cc(Br)cc1Br`, the AC50 is 6.51 µM (active).

`[Cl][Nd]([Cl])[Cl]`: the call was inactive.

As for `O=C(O)c1cc2ccccc2nc1C(=O)O`, the compound was called inactive.

In the case of `Cc1ccc2c(c1)C(=O)c1ccccc1C2=O`, the result was inactive.

`Nc1ccc(-c2ccc(F)cc2)cc1`: the outcome was inactive.

On to `C=CCCCCCCCCC(=O)OCCCC`, for which the AC50 was 104 µM (active).

With `O=C1C=CC(=O)O1`, the outcome was inactive.

`OCCCS`: the result was inactive.

In the case of `CCOCC(=O)O`, the call was inactive.

`CC1=Nc2ccc3ccccc3c2C1(C)C`: the outcome was inactive.

`CC1(C)O[C@@H]2C[C@H]3[C@@H]4C[C@H](F)C5=CC(=O)C=C[C@]5(C)[C@@]4(F)[C@@H](O)C[C@]3(C)[C@]2(C(=O)CO)O1`: the compound was classed as inactive.

In the case of `C[Si](C)O[Si](C)(C)O[Si](C)(C)O[Si](C)C`, the outcome was inactive.

`CCCCCCCCCCOC(C)=O`: the compound was classed as inactive.

Consider `O=S(=O)(O)CC(O)CCl` (stereo not given), for which the outcome was inactive.

Turning to `COC=O`, the call was inactive.

`CC(C)CC(O)Cc1ccccc1` (stereo not given): the compound was called inactive.

In the case of `Cc1ccc(OC(=O)CC(C)C)cc1`, the call was inactive.

`CCOc1nc(F)cc2nc(S(=O)(=O)Nc3c(Cl)cccc3C(=O)OC)nn12`: the compound was classed as inactive.

In the case of `COCCCOCCCOC`, the compound was called inactive.

Turning to `CCCCCCCCCCCCCCCC[n+]1ccccc1`, the compound was called inactive.

With `CC(C)=CCC/C(C)=C\C#N`, the compound was called inactive.

Consider `CCOC(=O)[C@H](C)O`, for which the compound was classed as inactive.

As to `CCN(Cc1cccc(S(=O)(=O)O)c1)c1ccc(C(=C2C=CC(=[N+](CC)Cc3cccc(S(=O)(=O)[O-])c3)C=C2)c2ccccc2)cc1`, the result was inactive.

As for `FC(F)=C(F)OC(F)(F)C(F)(F)C(F)(F)F`, the result was inactive.

Regarding `O=c1[nH]nc(-c2ccc([N+](=O)[O-])o2)o1`, the outcome was inactive.

As to `O=C1CC2CC1C1CCCC21` (stereo not given), the outcome was inactive.

Turning to `CC(=O)OCC(=O)[C@@]12N=C(C)O[C@@H]1C[C@H]1[C@@H]3CCC4=CC(=O)C=C[C@]4(C)[C@H]3[C@@H](O)C[C@@]12C`, the half-maximal activity concentration (AC50) is 1.62 µM (active).

In the case of `CCCCC(CC)COC(=O)c1ccccc1O` (stereo not given), the outcome was inactive.

Consider `O=C(Nc1cccc(C(F)(F)F)c1)c1cc(Br)cc(Br)c1O`, for which the call was inactive.

Regarding `O=Nc1ccc(O)cc1`, the compound was classed as inactive.

As to `c1ccc2c(c1)ccc1cc3c(ccc4ccccc43)cc12`, the result was inactive.

As for `CC(C)(C)c1ccc(N)cc1`, the compound was called inactive.

On to `COc1cc(C)ccc1C(C)C`, for which the AC50 is 100 µM (active).

On to `CC(C)(C)C(=O)CCc1ccc(Cl)cc1`, for which the compound was called inactive.

As for `CCCCCCCCCCCSCC(=O)O`, the AC50 is 11.5 µM (active).

(Values after PubChem BioAssay (EPA / NIEHS).)
